Rab9 prom act – qHTS Assay for Rab9 Promoter Activators. Huh7 Rab9 promoter-luciferase reporter, luminescence, 24 h. 320,000 compounds, 2.8% hits. AID 485297, 2010. Potency, µM (series often up to 9.22 µM), for the others: at the highest dose activation, negative = inhibition, hits mostly activators; note: % of control where 0% means no effect; nearly all actives have a fitted effect of over 60% in size
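Measured in stably transfected Huh7 cells bearing a Rab9 promoter–luciferase construct: 24 h compound treatment at 37 °C, followed by luminescence detection.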
Luc counter – Counterscreen for Luciferase (Kinase-Glo TM) Inhibition; Luciferin 4-monooxygenase (Photuris pensylvanica), Q27757; Kinase-Glo luciferase, ATP luminescence, 8 min; AID 1379, 2008; 200,000 compounds, 0.28% hits; Potency, µM (highest dose often 38.3 µM), inactives show top-dose activity change, negative = inhibition, hits mostly inhibitors; note: % is set by controls: 0 for no effect and ±100 for the full control effect; nearly all actives have a fitted effect of over 60% in size
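Inhibition of Kinase-Glo luciferase light generation was assessed at 10 uM ATP in pH 7.2 imidazole buffer, with luminescence measured after eight minutes at ambient temperature.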
NPC1 promoter act – qHTS Assay for NPC1 Promoter Activators; Huh7 NPC1 promoter luciferase reporter, 24 h; Potency, µM (doses to about 9.22 µM), without a hit: at the highest dose activation, usual class: activators; 320,000 compounds, 2.4% hits; note: % of control where 0% means no effect; nearly all actives have a fitted effect of over 60% in size
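Luciferase expression driven by the NPC1 promoter was measured in stably transfected Huh7 cells after a 24 h compound incubation, using a luciferase reagent and a luminescence read.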
SMN2 splice enh – qHTS Assay for Enhancers of SMN2 Splice Variant Expression; HEK293 SMN2-luciferase splicing reporter, luminescence, 30-36 h; Potency, µM (top dose mostly 46.1 µM), without a hit: top-dose activity change, positive = activation, hits mostly activators; 210,000 compounds, 2.8% hits; note: % of control where 0% means no effect; nearly all actives have a fitted effect of over 55% in size
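HEK293 cells carry an SMN2 […]–luciferase reporter in which exon 7 inclusion puts luciferase in frame. Cells were plated 10-12 h before compound addition, then incubated 30-36 h at 37C. ONE-Glo luminescence was read; sodium butyrate at 4.5 mM final served as control.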
ELG1 genotoxic – qHTS screen for small molecules that induce genotoxicity in human embryonic kidney (HEK293T) cells expressing luciferase-tagged ELG1; Potency, µM (series often up to 46 µM), without a hit: at the highest dose activity change, positive = activation, usual class: activators; 330,000 compounds, 1.3% hits; HEK293T ELG1-luciferase reporter, luminescence, 16 h; AID 504466, 2011; note: % of control where 0% means no effect; nearly all actives have a fitted effect of over 60% in size
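HEK293T cells expressing luciferase-tagged ELG1 were exposed to compound or DMSO vehicle for 16 hr at 37 °C and 5% CO2. Luciferase activity was then measured with ONE-Glo after 30 min at room temperature.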
FLuc modulator – qHTS profiling assay for firefly luciferase inhibitor/activator using purifed enzyme and Km concentrations of substrates (counterscreen for miR-21 project); AID 588342, 2011; Luciferin 4-monooxygenase (Photinus pyralis), P08659; Potency, µM (top dose mostly 57.5 µM), inactives show top-dose activity change, negative = inhibition, actives largely listed as inhibitors; 360,000 compounds, 6.9% hits; purified FLuc, Km substrates, luminescence inhibition;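 note: plate controls were vehicle for no effect and reference inhibitor for full effect; nearly all actives have a fitted effect of over 55% in size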
Target sequence (P08659 whole entry, looked up): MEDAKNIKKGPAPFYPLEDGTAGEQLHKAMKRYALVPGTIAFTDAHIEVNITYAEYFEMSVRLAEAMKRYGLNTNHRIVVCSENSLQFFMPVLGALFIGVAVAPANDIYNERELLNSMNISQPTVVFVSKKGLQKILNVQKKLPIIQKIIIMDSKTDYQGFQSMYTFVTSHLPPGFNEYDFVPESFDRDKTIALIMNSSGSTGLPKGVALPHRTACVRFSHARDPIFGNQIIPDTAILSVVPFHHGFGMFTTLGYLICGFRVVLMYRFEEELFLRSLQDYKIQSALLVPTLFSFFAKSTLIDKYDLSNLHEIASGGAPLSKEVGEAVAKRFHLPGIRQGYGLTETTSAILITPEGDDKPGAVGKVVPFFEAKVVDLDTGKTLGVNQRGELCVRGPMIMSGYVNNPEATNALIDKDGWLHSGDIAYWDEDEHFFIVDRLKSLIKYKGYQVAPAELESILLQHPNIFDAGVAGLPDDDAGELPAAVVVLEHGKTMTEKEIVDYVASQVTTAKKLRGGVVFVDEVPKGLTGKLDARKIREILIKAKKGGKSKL
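Biochemical qHTS of compounds, final roughly 60 µM downward over six points, against 10 nM purified firefly luciferase using Km concentrations of substrates (10 uM D-luciferin, 10 uM ATP) in Tris acetate pH 7.5 buffer; luminescence output.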
* = called active by the depositor; ? = inconclusive; . = no result given; [ ] = dose if it differs, or a comment. The list is not random: actives were taken first. Their share in the collection is about 7.5%. Calls come from the whole dose curve; as a rule, active = well fitted curve in the direction sought with a large enough effect; inconclusive = small, poorly fitted or top-dose-only effect, or another doubt; inactive = no such curve, though single readings can be large; an effect the other way counts as inactive or inconclusive. Potency is the fitted concentration of half-maximal effect.

SMILES	Rab9 prom act	Luc counter	NPC1 promoter act	SMN2 splice enh	ELG1 genotoxic	FLuc modulator
CCC(C)NC(=O)c1cc2cc(S(=O)(=O)N3CCCCC3)ccc2n1C (stereo not given)	.	.	.	.	.	-9%
CC(C)NC(=O)NC(=O)CN1c2cccc3cccc(c23)S1(=O)=O	0%	.	-3%	.	0%	-2%
CCCC(=O)Nc1nnc(S(=O)(=O)N(C)c2ccccc2)s1	.	.	.	.	.	0.85µM*
Cc1cccc(N2CCN(C(=O)CCc3c(C)nc4c(c3C)c(=O)n(C)c(=O)n4C)CC2)c1C	.	.	.	2%	.	-10%
Cc1ccc(NC(=O)N2CCc3c(sc4c3CCCC4)C2c2ccccc2)cc1F (stereo not given)	.	.	.	.	.	-2%
O=C(CSc1nnc(-c2ccco2)n1Cc1ccccc1)c1ccccc1	1.4µM*	-2%	4.5µM*	7%	?	12µM*
O=Cc1ccc(OCc2nnc(-c3ccccc3Br)o2)cc1	-1%	.	-2%	.	15%	?
O=C(O)c1ccc(N=NN2CCCCCC2)cc1	0.32µM*	-2%	?	4.5µM*	7%	11µM*
CCN(CC)C(=O)[C@H]1CC(CC(=O)NC(C)(C)C)C(=O)N2CCc3c([nH]c4ccccc34)[C@]12C (stereo not given in full)	.	.	.	.	2%	.
Cc1ccc(CNC(=O)CCCCCNC(=O)N2CCn3c2nc2ccccc23)cc1	-1%	.	-2%	.	0%	15µM*
COc1ccc(/C=N/c2c(-c3ccc(OC)cc3)nc3n2CCS3)cc1	18%	-3%	-4%	9%	2%	1.9µM*
C[C@@H]1/C(=N/O)CC2C[C@@H]1C2(C)C	.	-1%	.	-3%	.	.
COc1ccc(Nc2cc(C(=O)NCc3ccccc3)c3ccccc3n2)cc1OC	.	.	.	1%	.	-10%
Cn1c(=O)n(-c2ccc(F)c(Cl)c2)c(=O)c2sc3ccccc3c21	.	.	.	-8%	.	-2%
CCCCN1CC(=O)N2[C@H](c3ccc(OC)cc3)[C@@H]3C(=O)N(CC)C(=O)[C@@H]3[C@]2(C)C1=O	-5%	.	-1%	.	1%	-3%
Cc1ccc(C)c(C(=O)COC(=O)c2ccccc2N2C(=O)C3C4CCC(C4)C3C2=O)c1 (stereo not given)	6%	0%	14%	-7%	-6%	7.6µM*
COc1ccccc1C(=O)Nc1cccc(C(=O)c2ccccc2)c1	1%	.	-2%	.	2%	17µM*
O=C(Nc1ccc(Cl)cc1)c1cccs1	.	-7%	.	23%	.	12µM*
CN1Cc2c(N)cccc2[C@H](c2ccccc2)C1	.	1%[17.1 µM]	.	-7%[20.6 µM]	.	.
CCOC(=O)c1ccc(NC(=O)C2CCCN(c3ccc(Sc4ccc(C)cc4)nn3)C2)cc1 (stereo not given)	.	.	.	15%	.	-19%
CCOc1ccc(-c2nnc(-c3ccc(OC)cc3)o2)cc1	19%	-5%	10%	-6%	2%	?
CCCNc1ncnc2nc[nH]c12	-7%	3%	-8%	-19%	-10%	-1%
c1ccc(-c2cc(-c3ccccc3)n3ncnc3n2)cc1	-9%	10%	-1%	-31%	3%	0%
Cc1cccc(C)c1NC(=O)c1oc2ccc3c(c2c1C)C(=O)CC(C)(C)O3	.	.	.	.	.	-13%
COc1ccc(-n2c(SCC(=O)Nc3nnc(C)s3)nc3c([nH]c4ccccc43)c2=O)cc1	.	.	.	.	.	3%
SMILES	Rab9 prom act	Luc counter	NPC1 promoter act	SMN2 splice enh	ELG1 genotoxic	FLuc modulator
CCCCC1(Cc2cccc([N+](=O)[O-])c2)C(=O)N(c2ccccc2)N(c2ccccc2)C1=O	-4%	1%	-2%	-89%	?	3%
Cc1ccc2sc(-c3ccc(NC(=O)/C=C\C(=O)O)cc3)nc2c1	2.8µM*	-4%	?	7.1µM*	?	0.95µM*
Cc1cc(/C=C2/NC(=S)NC2=O)c(C)n1-c1cccnc1	?	-24%	24%	?	21%	5.4µM*
CC(=O)c1ccc(-c2nc3ccccc3n2C)o1	?	?	?	11µM*	21µM*	21µM*
COc1ccc(NC(=O)/C(C#N)=C\c2ccc(-c3cc(C(=O)O)ccc3C)o2)cc1	-5%	.	-3%	.	-3%	19µM*
COc1ccccc1C(=O)Nc1ccc(C(=O)/C=C/c2cccs2)cc1	-9%	-1%	-2%	-15%	1%	-19%
N#Cc1c(NC(=O)c2ccc([N+](=O)[O-])o2)sc2c1CCC2	1.6µM*	.	1.6µM*	.	?	4.8µM*
COc1ccccc1NC(=O)c1ccccc1NC(=O)c1cc(Cl)ccc1NC(=O)c1ccco1	3%	0%	-1%	10%	1%	9%
COc1cc(NC(=O)C(CC(C)C)NS(=O)(=O)c2ccc3c(c2)oc(=O)n3C)c(C(=O)O)cc1OC (stereo not given)	.	.	.	-4%	.	-24%
O=C(COC(=O)c1cccs1)NC12CC3CC(CC(C3)C1)C2	11%	3%	-3%	8%	-1%	24µM*
COc1ccc2c(=O)c(-c3ccc(OC)c(OC)c3)coc2c1	?	.	?	.	?	7.6µM*
CS(=O)(=O)Nc1ccc(C(=O)Nc2ccc3c(c2)OCCO3)cc1	?	6%	?	?	?	19µM*
CCc1ccc(/C=C2/Sc3ccccc3N(CC(=O)NCCCN3CCOCC3)C2=O)cc1	-2%	.	-1%	.	7%	19µM*
CC(C)c1ccc(/C=C/C(=O)NCc2ccc(S(N)(=O)=O)cc2)cc1	18%	0%	-2%	-31%	1%	13µM*
Cc1cc2[nH]c(=O)c(=O)[nH]c2cc1S(=O)(=O)NCc1ccc(F)cc1	.	.	.	.	.	-2%
CCOC(=O)c1cnc2c(N=Nc3cccc(Cl)c3)c(N)nn2c1N	3%	-5%	0%	-16%	9%	?
O=C1CCCCC1C(=O)c1cn(-c2ccc(Cl)c(Cl)c2)nn1 (stereo not given)	24%	-2%	11%	14µM*	?	0.85µM*
Cc1ccsc1C(=O)OCC(=O)c1ccc[nH]1	2.8µM*	.	?	.	?	13µM*
O=C1Nc2ccc([N+](=O)[O-])cc2OC1CCN1CCN(Cc2ccc3c(c2)OCO3)CC1 (stereo not given)	-9%	2%	-4%	-9%	-5%	-1%
CCCCN(C)C(=O)c1ccc2c(=O)n3nc(Nc4cc(C)ccc4C)sc3nc2c1	.	.	.	.	.	-4%
Cn1c(=O)c2ccccc2n(CC(=O)N2CCCc3ccccc32)c1=O	-3%	.	-1%	.	0%	1%

Assay outcomes: PubChem BioAssay, National Center for Advancing Translational Sciences (NCATS)
